Experimental findings from PubChem BioAssay (NCATS) are described below.

For assay [1], the target named is Calcium and integrin-binding protein 1 (Homo sapiens) (UniProt Q99828). Nature of the assay: Primary qHTS for Identification of Calcium Integrin Binding Protein 1 (CIB1) Competitor (AID 1508620). Further: potency means the concentration at half of the fitted maximal effect. In short, it runs like this: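 Fluorescence polarization competition: GST-tagged CIB1 (1 uM final) preincubated with compound 15 min at room temperature, then FITC-labelled alphaIIb peptide (100 nM final) added. After 15 min at room temperature, polarization read at Ex 480/Em 540.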

Assay [2] concerns the target Cytochrome P450 2D6 (Homo sapiens) (UniProt P10635). The assay can be described thus: Cytochrome P450 family 2 subfamily D member 6 (CYP2D6) small molecule antagonists: luciferase biochemical (cell-free) qHTS assay (AID 1645840; active means well fitted curve in the direction sought with a large enough effect in the repeat runs; an effect the other way counts as inactive or inconclusive; further: nearly all actives have a fitted effect of over 55% in size; further: potency means the concentration at half of the fitted maximal effect). In short, it runs like this:
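P450-Glo luminescent screen: recombinant CYP2D6 enzyme–proluciferin substrate mix preincubated with compound 10 min at room temperature, then NADPH regeneration added for 1 h at room temperature. Detection reagent added for 20 min; luciferin light read as relative luminescence units.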

The target in assay [3] is Cytochrome P450 2C9 (Homo sapiens) (UniProt P11712). The assay can be described thus: Cytochrome P450 family 2 subfamily C member 9 (CYP2C9) small molecule antagonists: luciferase biochemical (cell-free) qHTS assay (AID 1645842; active means well fitted curve in the direction sought with a large enough effect in the repeat runs; an effect the other way counts as inactive or inconclusive; further: potency means the concentration at half of the fitted maximal effect; nearly all actives have a fitted effect of over 55% in size). The method in brief:
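Luminescence, after 20 min with luciferin detection reagent, reflected CYP2C9 turnover during a 1 h NADPH-driven reaction at 37C. Enzyme-substrate mix contained 0.4% bovine serum albumin and was preincubated with compound 10 min at room temperature.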
For orientation: In qHTS, concentration-response curves come from the screen itself.

Assay [4] is described as follows: Primary qHTS for inhibitors of nuclear receptor binding SET domain protein 2 (NSD2) in an RCH-ACV wild type WT cells (2C) (AID 1645877). Further: nearly all actives have a fitted effect of over 70% in size. Further: potency means the concentration at half of the fitted maximal effect.
Assay [5] can be described thus: Primary qHTS for inhibitors of nuclear receptor binding SET domain protein 2 (NSD2) in an isogenic RCH-ACV NSD2 p.E1099K mutant (9B) (AID 1645876). Further: nearly all actives have a fitted effect of over 70% in size. Further: potency means the concentration at half of the fitted maximal effect.
The target in assay [6] is N-terminal Xaa-Pro-Lys N-methyltransferase 1 (Homo sapiens) (UniProt Q9BV86). Nature of the assay: Confirmatory qHTS for Inhibitors of N-terminal methyltransferase 1 (NTMT1): MTaseGlo Assay (AID 1645874).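 Further: luminescence from SAH made as NTMT1 methylates SPKRIA peptide using SAM; series mostly up to about 100 µM; nearly all actives have a fitted effect of over 65% in size.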 In short, it runs like this: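 Compounds are incubated with 125 nM NTMT1 and 100 uM SAM for 15 min before the SPKRIA peptide (1 uM) starts a 30 min room-temperature methylation. SAH is measured by coupled luciferase luminescence and curves fitted to a Hill equation.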

Where “and” joins values, the source holds several entries; their conditions need not be identical. Equal values may be shown once. Results filed as inconclusive are left out. Calls of active or inactive are those of the source. Unless noted, the call rests on the fitted dose curve; in most records, active means well fitted curve in the direction sought with a large enough effect; inconclusive means small, poorly fitted or top-dose-only effect, or another doubt; inactive means no such curve, though single readings can be large; an effect the other way counts as inactive or inconclusive.

Chain of Cytochrome P450 2D6 (Homo sapiens) (P10635 whole entry, looked up): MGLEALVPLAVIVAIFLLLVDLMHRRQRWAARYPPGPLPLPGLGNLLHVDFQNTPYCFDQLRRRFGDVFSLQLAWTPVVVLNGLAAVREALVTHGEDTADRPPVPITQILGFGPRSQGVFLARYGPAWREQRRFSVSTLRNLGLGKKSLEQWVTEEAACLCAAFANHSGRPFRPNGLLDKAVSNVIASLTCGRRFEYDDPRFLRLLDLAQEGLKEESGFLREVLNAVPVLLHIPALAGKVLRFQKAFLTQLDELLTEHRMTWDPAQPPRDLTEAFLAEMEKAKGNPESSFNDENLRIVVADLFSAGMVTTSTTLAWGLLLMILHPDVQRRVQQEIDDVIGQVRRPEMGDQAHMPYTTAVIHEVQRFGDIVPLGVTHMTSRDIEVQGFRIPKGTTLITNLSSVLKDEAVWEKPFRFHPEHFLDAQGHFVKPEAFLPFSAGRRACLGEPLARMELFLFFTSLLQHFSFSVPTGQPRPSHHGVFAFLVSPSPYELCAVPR
Chain of Cytochrome P450 2C9 (Homo sapiens) (P11712 whole entry, looked up): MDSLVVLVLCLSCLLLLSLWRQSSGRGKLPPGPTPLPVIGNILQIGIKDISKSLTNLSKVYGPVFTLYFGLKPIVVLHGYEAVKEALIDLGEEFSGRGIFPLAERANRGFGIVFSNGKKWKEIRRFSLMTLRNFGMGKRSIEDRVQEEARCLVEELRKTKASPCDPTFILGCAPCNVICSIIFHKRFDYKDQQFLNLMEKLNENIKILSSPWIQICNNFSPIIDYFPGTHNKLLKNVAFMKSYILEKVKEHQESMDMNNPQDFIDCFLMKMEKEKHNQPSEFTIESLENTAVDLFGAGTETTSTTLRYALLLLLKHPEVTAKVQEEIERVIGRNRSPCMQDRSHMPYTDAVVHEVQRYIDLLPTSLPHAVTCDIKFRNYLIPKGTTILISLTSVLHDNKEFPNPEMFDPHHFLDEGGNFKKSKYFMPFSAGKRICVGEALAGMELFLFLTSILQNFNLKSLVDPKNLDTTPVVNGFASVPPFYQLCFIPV
Chain of Calcium and integrin-binding protein 1 (Homo sapiens) (Q99828 whole entry, looked up): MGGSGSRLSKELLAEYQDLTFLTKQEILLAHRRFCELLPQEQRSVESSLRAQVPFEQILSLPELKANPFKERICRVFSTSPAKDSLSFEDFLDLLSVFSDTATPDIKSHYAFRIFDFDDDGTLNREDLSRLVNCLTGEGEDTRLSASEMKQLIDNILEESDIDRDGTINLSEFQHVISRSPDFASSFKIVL
Chain of N-terminal Xaa-Pro-Lys N-methyltransferase 1 (Homo sapiens) (Q9BV86 whole entry, looked up): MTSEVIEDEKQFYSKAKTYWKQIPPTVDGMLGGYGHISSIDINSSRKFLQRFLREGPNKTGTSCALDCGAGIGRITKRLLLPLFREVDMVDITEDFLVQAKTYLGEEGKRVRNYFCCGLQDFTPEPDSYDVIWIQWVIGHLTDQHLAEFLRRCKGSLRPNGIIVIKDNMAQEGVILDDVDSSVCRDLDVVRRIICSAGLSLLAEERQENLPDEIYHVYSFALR

`O=S1(=O)CCN(Cc2cc(NCC3CCOCC3)c3[nH]c(-c4ccccc4)cc3c2)CC1`: in assay [1], the Potency entry is “inactive”. Further, the Potency in assay [2] is 12 µM (active); in assay [3], 3.38 µM (active); in assay [4] it was 10.3 µM (active).

For the compound `C=CC(=O)N1CCN(C(=O)CNc2cc(-c3ccccc3Cl)c(Cl)cc2OC)CC1`, the Potency entry in assay [1] is “inactive”. Further, the values for the Potency in assay [2], in assay [3] and in assay [4] were 12 µM (active), 3.01 µM (active) and 16.3 µM (active), respectively.

As for `Cc1[nH]c2ccccc2c1CCNC(=O)c1cccs1`, the Potency result in assay [1], in assay [5] and in assay [4] was “inactive” in each case. In addition, the Potency in assay [2] is 23.9 µM (active).

For the compound `O=C(NCCN1CCC(n2c(=O)[nH]c3ccccc32)CC1)c1ccc2ccccc2c1`, the Potency entry in assay [1] is “inactive”. Besides, the Potency is 12 µM (active) in assay [2], 7.56 µM (active) in assay [3] and 16.3 µM (active) in assay [4].

`CC(C)(Cc1nc(-c2ccc(O)cn2)no1)C(=O)NC1=C(C(=O)O)CCCC1`: the Potency entry in assay [1], in assay [2] and in assay [5] was “inactive” each time.

Take `CN1CCN(c2ccc(OC(F)(F)F)c(Nc3ncc4c(n3)-c3c(c(C(N)=O)nn3CCO)CC4)c2)CC1`: the Potency result in assay [1] and in assay [2] was “inactive” throughout. Besides, the Potency in assay [5] was 57.8 nM (active) and 118 nM (active); in assay [4], 72.8 nM (active) and 132 nM (active).

In the case of `O=c1nc(-c2ccccn2)sc2ccccc12`, the Potency in assay [1] was 28.2 µM (active); in assay [5], 4.59 µM (active); in assay [4], 1.63 µM (active). For the same compound, the Potency result in assay [2] and in assay [6] was “inactive” each time.

Turning to `CC(C)c1ccc(NC(=O)Cn2cnc3c2c(=O)n(C)c(=O)n3C)cc1`, the Potency result in assay [1], in assay [2] and in assay [5] was “inactive” each time.

Turning to `Cc1cccc(C#Cc2cc(F)cc(C#N)c2)n1`, the Potency result in assay [1], in assay [2] and in assay [5] was “inactive” throughout.

On to `CCC(=O)N1CCOc2c(cc(-c3ccc(OC)c(OC)c3)cc2OC[C@H]2CCCN(C)C2)C1`, for which the Potency result in assay [1] was “inactive”. For the same compound, the Potency in assay [2] was 13.5 µM (active); in assay [5] it was 8.17 µM (active).
